Screens (PubChem BioAssay)
Rev-erbA mod: modulates human Rev-erb alpha binding to DNA. hit rate 0.79% among 370,000. activity, % at 10 µM. Rev-erbα–FITC-DNA binding, fluorescence polarization, 90 min;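 active = activity above about 14%, limit read from the data; passing the limit was not always enough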;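 note: 0% = DMSO wells with 35 nM protein and 100% = DMSO wells with 750 nM protein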
Target sequence (P20393 whole entry, looked up): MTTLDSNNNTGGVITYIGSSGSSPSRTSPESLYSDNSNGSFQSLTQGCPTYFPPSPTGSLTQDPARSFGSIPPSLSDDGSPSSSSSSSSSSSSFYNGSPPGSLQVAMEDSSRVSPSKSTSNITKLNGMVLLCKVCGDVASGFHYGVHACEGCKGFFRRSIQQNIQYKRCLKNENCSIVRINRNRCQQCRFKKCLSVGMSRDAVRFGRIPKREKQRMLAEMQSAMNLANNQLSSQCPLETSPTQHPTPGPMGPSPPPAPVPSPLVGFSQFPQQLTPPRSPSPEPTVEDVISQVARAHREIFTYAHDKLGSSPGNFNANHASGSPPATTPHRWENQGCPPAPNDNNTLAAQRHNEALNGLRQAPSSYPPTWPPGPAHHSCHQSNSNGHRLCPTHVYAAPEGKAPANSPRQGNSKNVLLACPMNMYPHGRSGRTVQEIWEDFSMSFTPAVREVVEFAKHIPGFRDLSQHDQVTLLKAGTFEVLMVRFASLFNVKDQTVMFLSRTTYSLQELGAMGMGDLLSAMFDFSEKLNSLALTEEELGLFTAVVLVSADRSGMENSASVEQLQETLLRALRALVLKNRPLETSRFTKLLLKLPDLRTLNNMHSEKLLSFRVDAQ
Exocytosis inh: lytic granule exocytosis inhibition; TALL-104 LAMP-1 surface exposure, flow cytometry; cells stimulated with thapsigargin and PMA; inhibition, % at 10 µM; hit rate 0.66% among 360,000; AID 651702;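 active = inhibition above about 55%, limit read from the data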
ABCB6 inh MLPCN: blocks the human ABCB6 transporter; Q9NP58; K562-ABCB6 porphyrin accumulation, flow cytometry, 1 h; hits give low values; fluorescence ratio to DMSO, % at 10 µM; hit rate 0.19% among 360,000; AID 602162;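 active = fluorescence ratio to DMSO below 75%, the collection mean minus 3 SD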;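 note: signal is porphyrin accumulated inside mitochondria; 100% equals median channel fluorescence of DMSO control wells; lower ratio means ABCB6 inhibition with less porphyrin fluorescence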
VLA-4 inh: inhibition in a human VLA-4 binding assay | P13612 | VLA-4 expressing cells, ligand binding flow cytometry | inhibition, % (about 7 µM as worked out from the volumes in the protocol) | hit rate 0.2% among 330,000 | AID 2557; in the data active = inhibition above about 50%
PG9 Ab binder: binds the HIV-1 gp120 antibody PG9; AID 624416; hit rate 0.43% among 360,000; inhibition, % at 6.7 µM; TR-FRET gp120-PG9 antibody binding; in the data active = inhibition above about 8.5%
The depositor's hits bear a star. Sampled rows, rich in hits. Any-hit rate of the full collection: about 2%.

What do the screens show for `CCN(CC)C(=O)CSc1nc2ccc(NC(=O)CSc3nnc(COc4ccccc4C)n3C)cc2s1`?
Rev-erbA mod: -2; Exocytosis inh: 2; ABCB6 inh MLPCN: 101; VLA-4 inh: -8; PG9 Ab binder: -3

How did N#CC(C#N)=c1ccc2c(c1)N1C3=C(CCCC3)CC3CCCCC31N=2 (stereo not drawn) do in these assays?
Rev-erbA mod: -6; Exocytosis inh: 64*; ABCB6 inh MLPCN: 130; VLA-4 inh: -70; PG9 Ab binder: -5

How did COc1ccc(C2/C(=C(\O)c3ccc(OC)c(Cl)c3)C(=O)C(=O)N2CCN(C)C)cc1 (stereo not drawn) do in these assays?
Rev-erbA mod: -4; Exocytosis inh: -5; ABCB6 inh MLPCN: 98; VLA-4 inh: -10; PG9 Ab binder: 1

Results for COc1c2ccoc2cc2oc(C)cc(=O)c12 ?
Rev-erbA mod: 5; Exocytosis inh: -2; ABCB6 inh MLPCN: 103; VLA-4 inh: -9; PG9 Ab binder: 1

How did CC1=C(C)/C(=N\OS(=O)(=O)c2ccccc2)C=CC1=O do in these assays?
Exocytosis inh: 97*; ABCB6 inh MLPCN: 92; VLA-4 inh: 18

What do the screens show for `Cc1ccc2c(c1)C(=C(C#N)C#N)C(=O)N2CCN1CCOCC1`?
Rev-erbA mod: -1; Exocytosis inh: -5; ABCB6 inh MLPCN: 94; VLA-4 inh: -5; PG9 Ab binder: -1

How did Cc1ccsc1/C=N/NC(=O)CNC(=O)c1cccc([N+](=O)[O-])c1C do in these assays?
Rev-erbA mod: 3; Exocytosis inh: -3; ABCB6 inh MLPCN: 97; VLA-4 inh: 56*; PG9 Ab binder: 1

What do the screens show for `CCCC(=O)N1CCC[C@]2(CC[C@H](CCC(C)=O)O2)C1`?
Rev-erbA mod: -7

What do the screens show for `CCCCOc1cc(C(=O)NCCN(CC)CC)c2ccccc2n1`?
Rev-erbA mod: -5; Exocytosis inh: -2; ABCB6 inh MLPCN: 98; VLA-4 inh: 48; PG9 Ab binder: -1

How did O=Cc1ccccc1C=O do in these assays?
Rev-erbA mod: -3

How did N#CC1(NC(=O)COC(=O)c2cc(O)c3ccccc3c2O)CCCCC1 do in these assays?
Exocytosis inh: 61*; ABCB6 inh MLPCN: 117; VLA-4 inh: -13

How did Cc1ccc(NC(=O)Nc2cc(Cl)ccc2C2COC(=O)C2=N)cc1 (stereo not drawn) do in these assays?
Rev-erbA mod: 5; Exocytosis inh: -1; ABCB6 inh MLPCN: 95; VLA-4 inh: 55*; PG9 Ab binder: -2

Results for Cc1ccc2nc(N(CCN(C)C)C(=O)/C=C/c3cccs3)sc2c1 ?
Rev-erbA mod: -2; Exocytosis inh: 56*; ABCB6 inh MLPCN: 94; VLA-4 inh: 0; PG9 Ab binder: -2

Results for CC(C)CC(=O)N1CCc2cc(S(=O)(=O)N(C)Cc3ccco3)ccc21 ?
Rev-erbA mod: 5

Results for O=C(O)CCCCCN1C(=O)/C(=C\c2ccc(-c3ccc(Cl)cc3)o2)SC1=S ?
Rev-erbA mod: -2; Exocytosis inh: 87*; ABCB6 inh MLPCN: 143; VLA-4 inh: -58; PG9 Ab binder: -2

How did CC(C)(C)c1ccc(C(=O)CCCSC2=C(C#N)C(c3ccco3)C3=C(CCCC3=O)N2)cc1 (stereo not drawn) do in these assays?
Rev-erbA mod: 5; Exocytosis inh: 1; ABCB6 inh MLPCN: 57*; VLA-4 inh: 17; PG9 Ab binder: -1

Results for O=C(NCc1ccccc1)c1cc(-c2ccncc2)nc2ccc(S(=O)(=O)N3CCOCC3)cc12 ?
Rev-erbA mod: -15; Exocytosis inh: 8; ABCB6 inh MLPCN: 97; VLA-4 inh: -9; PG9 Ab binder: -1

Results for CCCCCCCCC[n+]1cccc2c3ccccc3ccc21 ?
Exocytosis inh: 56*; ABCB6 inh MLPCN: 92; VLA-4 inh: -14

How did CC1=C(C(=O)N2CCCCCC2)CC(CC(=O)NCc2cccs2)C(=O)N1CCC1=CCCCC1 (stereo not drawn) do in these assays?
Rev-erbA mod: -10; Exocytosis inh: -12; ABCB6 inh MLPCN: 97; PG9 Ab binder: -1

What do the screens show for `Cc1ccc(C(C(=O)NCc2ccc(F)cc2)N(Cc2ccco2)C(=O)c2snc(C(N)=O)c2N)o1` (stereo not drawn)?
Rev-erbA mod: 2; Exocytosis inh: 74*; ABCB6 inh MLPCN: 96; VLA-4 inh: 9; PG9 Ab binder: -1

What do the screens show for `Cc1ccc2nc(C)cc(Nc3ccc([N+](=O)[O-])cc3)c2c1`?
Rev-erbA mod: 11; Exocytosis inh: 83*; ABCB6 inh MLPCN: 103; VLA-4 inh: -7; PG9 Ab binder: -2

What do the screens show for `Cc1[nH]c2ccc(-c3nnc(SCC(=O)NCc4ccco4)n3Cc3ccccc3)cc2c1C`?
Rev-erbA mod: -5; Exocytosis inh: 87*; ABCB6 inh MLPCN: 100; VLA-4 inh: -5; PG9 Ab binder: 2

What do the screens show for `Cc1ccccc1Oc1cc(-n2ncc(Cl)c(Cl)c2=O)ncn1`?
Rev-erbA mod: -2; Exocytosis inh: 14; ABCB6 inh MLPCN: 60*; VLA-4 inh: 37; PG9 Ab binder: 0

Results for CC1=NOC(=O)/C1=C\c1ccc(-c2ccc(Cl)cc2Cl)o1 ?
Rev-erbA mod: -1; Exocytosis inh: 96*; ABCB6 inh MLPCN: 102; PG9 Ab binder: 1

How did CN(C)CCCNS(=O)(=O)c1ccc(NC2CCCCCC2)c([N+](=O)[O-])c1 do in these assays?
Rev-erbA mod: 4; Exocytosis inh: 60*; ABCB6 inh MLPCN: 89; VLA-4 inh: 41; PG9 Ab binder: -1

How did O=C(O)c1ccc(C#Cc2cccc(F)c2)cn1 do in these assays?
Rev-erbA mod: 0

How did Cc1ccc(Oc2nc3ccccn3c(=O)c2/C=C(\C#N)C(=O)NC2CCS(=O)(=O)C2)cc1 (stereo not drawn) do in these assays?
Rev-erbA mod: -7; Exocytosis inh: 74*; ABCB6 inh MLPCN: 96; VLA-4 inh: -3; PG9 Ab binder: -1

How did CCCCS(=O)(=O)N1C2=NC(C(=O)OCC)=C(C(=O)OCC)C3N(Cc4ccc(Br)cc4)c4ccccc4[C@]23C[C@H]1C(=O)OC (stereo partly drawn) do in these assays?
Rev-erbA mod: 4; PG9 Ab binder: -1

How did COC1=C(OC)C(=O)C(Sc2ccc3ccccc3c2)=CC1=O do in these assays?
Rev-erbA mod: 0; Exocytosis inh: 86*; ABCB6 inh MLPCN: 93; PG9 Ab binder: -1

Results for COc1ccc(CNC(=O)c2ccc(C(C)(C)C)cc2)cc1 ?
Rev-erbA mod: -3; Exocytosis inh: -4; ABCB6 inh MLPCN: 103; VLA-4 inh: 12; PG9 Ab binder: 2

How did O=C(OCc1ccc(Br)cc1)c1cnc(Cl)c(Cl)c1 do in these assays?
Rev-erbA mod: 8; Exocytosis inh: 61*; ABCB6 inh MLPCN: 103; VLA-4 inh: -21; PG9 Ab binder: 1

What do the screens show for `CCc1ccc(S(=O)(=O)/N=C2\C=C(Nc3ccc(O)cc3)C(=O)c3ccccc32)cc1`?
Exocytosis inh: 86*; ABCB6 inh MLPCN: 100; VLA-4 inh: 11

Results for COc1ccc(-n2c(C)c([N+](=O)[O-])c3ccc(O)c(CN4CCCCC4)c32)cc1 ?
Rev-erbA mod: 7; Exocytosis inh: 63*; ABCB6 inh MLPCN: 93; VLA-4 inh: 11; PG9 Ab binder: -4

What do the screens show for `CCC(=O)N(C)C[C@@H]1[C@H](c2ccc(C3=CCCCC3)cc2)[C@H](CO)N1C(=O)CC`?
Rev-erbA mod: 4
